About 79,000 compounds went through this panel and 15% of them were active in at least one assay; those are over-represented in the sample as a whole. The source made the active and inactive calls. Rule as the data show it: active = growth inhibition above about 70%; inactive = the rest.
Tests used:
[1] = NCI Yeast Anticancer Drug Screen. Data for the rad52 strain (AID 147);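 also: 0% = growth of vehicle-treated control cultures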; conditions: S. cerevisiae rad52 mutant growth inhibition, active compounds read high
How it was run: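 Growth of repair-deficient yeast cells was compared between compound-treated and vehicle-treated cultures to give percent inhibition.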

[2] = NCI Yeast Anticancer Drug Screen. Data for the wt1 strain (AID 149);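 also: 0% = growth of vehicle-treated wt1 cultures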; conditions: S. cerevisiae wt1 strain (SPY 50644) growth inhibition, active compounds read high
How it was run: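 Readout: yeast growth inhibition, normalised to vehicle controls, in the wt1 strain exposed to test compounds.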

[3] = NCI Yeast Anticancer Drug Screen. Data for the rad50EPP+ strain (AID 151);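 also: 0% = growth of vehicle-treated control cultures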; conditions: S. cerevisiae rad50 mutant strain, active compounds read high
How it was run: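 Measured: growth inhibition of rad50EPP+ yeast. Reference: vehicle-treated controls. Screen uses strains with defined genetic alterations in DNA damage repair or cell cycle control.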

[4] = NCI Yeast Anticancer Drug Screen. Data for the mgt1 strain (AID 153); conditions: S. cerevisiae mgt1 mutant growth inhibition, active compounds read high
How it was run: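 Compounds were applied to mgt1 mutant yeast, and growth was then compared against vehicle-treated control cultures to give percent inhibition.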

[5] = NCI Yeast Anticancer Drug Screen. Data for the rad50 strain (AID 155);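 also: 0% = growth of vehicle-only cultures of the same strain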; conditions: S. cerevisiae rad50 strain growth inhibition, active compounds read high
How it was run: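 Compounds were tested on a yeast strain with an engineered DNA damage repair alteration; the reported value is growth inhibition normalised to vehicle treatment.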

[6] = NCI Yeast Anticancer Drug Screen. Data for the mec2-1 strain (AID 157); conditions: S. cerevisiae mec2-1 strain, active compounds read high
How it was run: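 Compounds were applied to mec2-1 yeast cells. Their growth was then compared with that of vehicle-treated cultures to give growth inhibition.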

[7] = NCI Yeast Anticancer Drug Screen. Data for the rad14 strain (AID 159);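 also: 0% = growth of vehicle-treated control cultures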; conditions: S. cerevisiae rad14 strain growth inhibition, active compounds read high
How it was run: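 Compound-treated yeast with a defined DNA-repair lesion; growth inhibition normalised to vehicle-treated cultures.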

[8] = NCI Yeast Anticancer Drug Screen. Data for the sgs1 mgt1 strain (AID 161);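 also: 0% = growth of cultures given vehicle only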; conditions: S. cerevisiae sgs1 mgt1 strain, active compounds read high
How it was run: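 Percent growth inhibition was derived by comparing compound-exposed mutant yeast with vehicle-exposed cultures. The strain carries alterations in DNA damage repair.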

[9] = NCI Yeast Anticancer Drug Screen. Data for the CLN2oe strain (AID 163);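 also: 0% = growth of vehicle-only control cultures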; conditions: S. cerevisiae CLN2oe strain, active compounds read high
How it was run: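 Cells of an engineered yeast line with disturbed cell-cycle regulation are treated with compound. Inhibition of growth is then calculated relative to the vehicle-treated reference.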

[10] = NCI Yeast Anticancer Drug Screen. Data for the cln2 rad14 strain (AID 165);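 also: 0% = growth equal to vehicle treated cultures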; conditions: S. cerevisiae cln2 rad14 strain, active compounds read high
How it was run: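 Strain: cln2 rad14 yeast, altered in cell cycle control and DNA damage repair. Read-out: growth inhibition vs vehicle.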

[11] = NCI Yeast Anticancer Drug Screen. Data for the bub3 strain (AID 167); conditions: S. cerevisiae bub3 mutant strain, active compounds read high
How it was run: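 Growth of a checkpoint-deficient yeast mutant is measured after compound exposure. Values represent inhibition relative to vehicle.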

[12] = NCI Yeast Anticancer Drug Screen. Data for the wt2 strain (AID 169);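 also: 0% = growth of vehicle-treated yeast cultures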; conditions: S. cerevisiae wt2 strain growth inhibition, active compounds read high
How it was run: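 Growth of compound-treated yeast is measured and expressed as inhibition relative to vehicle-only controls.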

[13] = NCI Yeast Anticancer Drug Screen. Data for the mlh1 strain (AID 171);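 also: 0% = growth of vehicle-treated control cultures of the same strain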; conditions: S. cerevisiae mlh1 strain growth inhibition, active compounds read high
How it was run: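 Test agents were incubated with yeast bearing a defined DNA damage repair or cell cycle control alteration; values are growth inhibition normalised to vehicle-treated cultures.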

[14] = NCI Yeast Anticancer Drug Screen. Data for the sgs1 strain (AID 173);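 also: 0% = growth of vehicle-only control cultures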; conditions: S. cerevisiae sgs1 mutant, active compounds read high
How it was run: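 Strain with an altered DNA repair or cell cycle pathway exposed to compound. Growth then measured. Value = inhibition versus vehicle control.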

[15] = NCI Yeast Anticancer Drug Screen. Data for the mlh1 rad18 strain (AID 175); conditions: S. cerevisiae mlh1 rad18 strain growth inhibition, active compounds read high
How it was run: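 A repair-deficient yeast strain is exposed to test compound, and growth is scored relative to vehicle-treated controls.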

[16] = NCI Yeast Anticancer Drug Screen. Data for the rad18 strain (AID 177); conditions: S. cerevisiae rad18 mutant growth inhibition, active compounds read high
How it was run: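 DNA-repair-defective yeast; compound treatment; growth inhibition scored against vehicle.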

[17] = at 5.0 µM (retest, dose inferred, filed as 0.5)
[18] = at 50.0 µM (retest, dose inferred, filed as 5.0)

Measured: growth inhibition

CCCCCCCCCCCCCCCCCCN(C)C(COC)COP(=O)([O-])OCC[N+](C)(C)C (stereo not drawn)
active: [1]; at 11.0 µM 95% | [1]; at 33.0 µM 97% | [1]; at 100.0 µM 97% | [2]; at 11.0 µM 98% | [2]; at 33.0 µM 99% | [2]; at 100.0 µM 98% | [3]; at 11.0 µM 97% | [3]; at 33.0 µM 98% | [3]; at 100.0 µM 98% | [4]; at 11.0 µM 98% | [4]; at 33.0 µM 99% | [4]; at 100.0 µM 98% | [5]; at 11.0 µM 97% | [5]; at 33.0 µM 98% | [5]; [18] 98% | [5]; at 50.0 µM 73.6% | [5]; at 100.0 µM 98% | [6]; at 11.0 µM 97% | [6]; at 33.0 µM 98% | [6]; [18] 99% | [6]; at 100.0 µM 98% | [7]; at 11.0 µM 96% | [7]; at 33.0 µM 98% | [7]; at 100.0 µM 97% | [8]; at 50.0 µM 85.8% | [9]; at 11.0 µM 97% | [9]; at 33.0 µM 98% | [9]; at 100.0 µM 98% | [11]; at 11.0 µM 98% | [11]; at 33.0 µM 98% | [11]; at 50.0 µM 85.2% | [11]; at 100.0 µM 98% | [12]; at 11.0 µM 97% | [12]; at 33.0 µM 98% | [12]; at 100.0 µM 98% | [13]; at 11.0 µM 97% | [13]; at 33.0 µM 98% | [13]; at 100.0 µM 98% | [14]; at 11.0 µM 97% | [14]; at 33.0 µM 98% | [14]; at 100.0 µM 98% | [15]; [18] 98% | [16]; at 11.0 µM 97% | [16]; at 33.0 µM 98% | [16]; at 100.0 µM 98%
inactive: [1]; at 1.2 µM -58% | [1]; at 3.7 µM -67% | [2]; at 1.2 µM -34% | [2]; at 3.7 µM -56% | [3]; at 1.2 µM -33% | [3]; at 3.7 µM 63% | [4]; at 1.2 µM 14% | [4]; at 3.7 µM 8% | [5]; at 1.2 µM -24% | [5]; at 3.7 µM -11% | [5]; [17] 1% | [6]; at 1.2 µM -48% | [6]; at 3.7 µM -46% | [6]; [17] 12% | [6]; at 50.0 µM 23.9% | [7]; at 1.2 µM -69% | [7]; at 3.7 µM -78% | [8]; [17] 3% | [8]; [18] 2% | [9]; at 1.2 µM -39% | [9]; at 3.7 µM -44% | [10]; [17] 13% | [10]; [18] -70% | [10]; at 50.0 µM 8.85% | [11]; at 1.2 µM -23% | [11]; at 3.7 µM -40% | [11]; [17] 14% | [11]; [18] 10% | [12]; at 1.2 µM -41% | [12]; at 3.7 µM -55% | [13]; at 1.2 µM -34% | [13]; at 3.7 µM -54% | [14]; at 1.2 µM -64% | [14]; at 3.7 µM -64% | [15]; [17] 16% | [15]; at 50.0 µM 50% | [16]; at 1.2 µM -64% | [16]; at 3.7 µM -24%

From PubChem BioAssay (NCI)
